From ChEMBL document CHEMBL1157539, “Thousands of chemical starting points for antimalarial lead identification” (Nature, 2010) come the findings set out here.

The test system of this test is Plasmodium falciparum. As to the kind of experiment: GSK_TCMDC: Inhibition of Plasmodium falciparum Dd2 in whole red blood cells, using parasite LDH activity as an index of growth. Test compounds present at 2uM. It is filed as functional.
Compound `CCn1c(-c2nonc2N)nc2c(-c3cccc(NC(=O)Nc4cccc(Cl)c4)c3)ncc(OCCCN)c21.O=C(O)C(F)(F)F` gave an Inhibition of 78%.

In the case of `Cc1ccc2[nH]c3c(c2c1)CC(C(=O)NCCC(C)C)NC31CCN(Cc2ccccc2)CC1` (stereo unspecified), the Inhibition is 50%.

In turn, `Cc1cccn2c(=O)c3cc(C(=O)NCCN4CCOCC4)c(=N)n(CCc4ccccc4)c3nc12` returned an Inhibition of 85%.

The compound `COc1ccc2nccc([C@@H](O)CN3CCC(NC(=O)c4cc5ccccc5[nH]4)CC3)c2c1.CS(=O)(=O)O` showed an Inhibition of 55%.

For the compound `Cc1ccc(C(=O)Nc2cccc(CN3CCCN(Cc4ccc(O)cc4)CC3)c2)s1.O=C(O)C(F)(F)F`, the Inhibition worked out at 23%. The figure for `COc1ccc2nc(-c3ccccc3)cc(NCCN(C)C)c2c1` is 23%. To `CCCC(CNCc1ccc(Cl)c(C(F)(F)F)c1)CNc1nc2cnccc2[nH]1.Cl` (stereo unspecified) belongs 8%; to `O=C(Nc1ccccc1N1CCOCC1)c1ncoc1-c1ccccc1C(F)(F)F`, 60%. The figure for `O=C(Nc1ccc(C(=O)N2CCN(CCN3CCN(c4cccc(C(F)(F)F)c4)CC3)CC2)cc1)c1ccc(C(F)(F)F)cc1` is 28%. With `O=C(Nc1cccc(CN2CCCN(Cc3ccc(O)cc3)CC2)c1)c1ccc2ccccc2n1.O=C(O)C(F)(F)F`, the Inhibition stood at 22%. `Cc1ccc(C)c(Cn2ccc3nc(Cl)nc(Cl)c32)c1` displayed an Inhibition of 68%. Compound `O=C(Nc1cccc(C(F)(F)F)c1)Nc1ccc2nonc2c1` came in with an Inhibition of 76%. To `CCCCCC(=O)N1CCOC(CCN2CCC(c3ccccc3)CC2)(c2ccc(Cl)c(Cl)c2)C1` (stereo unspecified) belongs 51%. In turn, `CCN(CC)c1nc(-c2ccccc2)cc(-c2ccccc2)c1C#N` displayed an Inhibition of 66%. To `COc1ccc2[nH]cc(C3CCN(CCCCCNC(=O)c4ccc(-c5ccccc5)cc4)CC3)c2c1` belongs 16%; to `CN(C)CCOc1cc(NC(=O)Nc2ccc(Cl)cc2C(F)(F)F)ccc1I`, 16%.

The compound `O=C(/C=C/c1ccc(Cl)cc1)NCCCCCN1CCC(C(=O)Nc2ccc(Cl)c(Cl)c2)CC1` displayed an Inhibition of 0%. As for `Cc1cc(C2CCN(CCCCNC(=O)c3ccc(-c4ccc(C(F)(F)F)cc4)cc3)CC2)c(C)cc1OCC#N`, the Inhibition stood at 58%. The figure for `O=C(Nc1cccc(-c2ccc(-c3nc4cc(F)ccc4[nH]3)s2)c1)c1ccncc1` is 29%; for `COc1cc2nc(NCCc3ccccc3)nc(N(C)Cc3ccccc3)c2cc1OC` it is 58%. To `COc1cc(CCNC(=N)/C=C/c2ccc(Cl)cc2)ccc1Cl.Cl` belongs 16%; to `Cc1nc(O)c2c(ccc3ccc(CNc4ccc(C(=O)N[C@@H](CCC(=O)O)C(=O)O)cc4)cc32)n1`, 95%; to `COc1ccc(C(=O)NCC(C)(C)c2nc(-c3ccc(Cl)c(O)c3)c(-c3ccncc3)[nH]2)cc1OCCN(C(C)C)C(C)C.Cl`, 96%. The figure for `Cc1oc(-c2ccccc2)nc1CCOc1ccc(C[C@H](Nc2ccccc2C(=O)c2ccccc2)C(=O)NCc2ccccn2)cc1` is 54%.

`CC(C)(C)c1ccc(NC(=O)c2cccc(CN3CCCN(Cc4ccsc4)CC3)c2)cc1.O=C(O)C(F)(F)F` came in with an Inhibition of 3%. Turning to `NC(=O)c1cccc(C(=O)Nc2ccc(-c3cccc(-c4nc5cc(C(F)(F)F)ccc5[nH]4)c3)cc2)c1`, the Inhibition is 86%. On to `COc1ccccc1-c1cc(C(=O)N2CCN(S(=O)(=O)c3ccc(C)cc3)CC2)[nH]n1`, for which the Inhibition was 88%. `CS(=O)(=O)c1cccc(-c2ccc3oc(C(N)=O)c(NC(=O)c4cccs4)c3c2)c1` showed an Inhibition of 77%. The figure for `CCOc1ccccc1C=CC(=O)Nc1ccc2nc(N3CCN(C)CC3)cc(C)c2c1` is 91%; for `CCOC(=O)c1cc(C(=O)NCCCCN2CCC(c3cn(C)c4ccccc34)CC2)ccc1-c1ccc(C(F)(F)F)cc1` it is 6%; for `Cc1nc2nc(N)nc(N)c2c(C)c1Cc1ccccc1I.Cl` it is 0%. Take `O=C(O)C(F)(F)F.OC1CCCN(Cc2ccc(-c3cccc(-c4nc5cc(F)ccc5[nH]4)c3)cc2)C1` (stereo unspecified): the Inhibition is recorded as 49%. `O=C(Nc1ccc(Cl)c(Cl)c1)N[C@H]1CCN(CCCCCNC(=O)C2CC2c2ccc(Cl)c(Cl)c2)C1` (stereo partly specified) registered an Inhibition of 8%. Compound `CC(C)CCNC(=O)c1cnc2c(O)cccc2c1Nc1cccc(NC(=O)c2ccc(F)cc2)c1.O=C(O)C(F)(F)F` displayed an Inhibition of 43%. To `CCCCCCn1c(Sc2ccc(C#N)c([N+](=O)[O-])c2)nnc1-c1cc(OC)cc(OC)c1` belongs 41%; to `Cc1cc(=NN=CC=Cc2ccccc2)c2ccccc2[nH]1`, 69%.

A word on the Inhibition: it is the drop in the measured response relative to a control, in per cent. Lower therefore signals a weak effect.
